# HCMV inh: inhibitors of human cytomegalovirus; HFF cells, HCMV-luciferase reporter, 72 h; active compounds read low; activity change, negative = inhibition, % at 57.5 µM; hit rate 4.5% among 410,000; AID 1259415; in the data active = activity change below about -60%; inconclusive = no clear call, values can overlap the other calls; inactive = above about -39%
#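 Steps: HFFs plated, 16 h 37C; compounds added; HCMV-luciferase added to MOI 1 PFU/cell; 72 h 37C; OneGlo reagent, 5 min room temperature; luminescence read, normalized to controls.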
# Shiga toxin inh: inhibitors of Shiga toxin in Vero cells; Vero cells, Shiga toxin protein synthesis inhibition reporter; inhibition, % at 38.7 µM; hit rate 9.2% among 290,000; in the data active = inhibition mostly above about 28%, no sharp cut-off; inactive = mostly below about 43%
# Pf growth 96h: P. falciparum growth inhibition at 96 hours | Potency, µM (top dose mostly 28.7 µM), actives largely listed as inhibitors | P. falciparum luciferase reporter growth, 96 h | hit rate 6.9% among 320,000
#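 P. falciparum expressing integrated firefly luciferase grown in erythrocytes (2% hematocrit, 0.05% parasitemia final) with compounds for 96 hours at 37 C, 5% CO2. Growth inhibition read as loss of luminescence after adding luciferase detection reagent.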
# Pf growth 48h: inhibits P. falciparum growth in the first generation, 48 h; hit rate 5.9% among 310,000; Potency, µM (highest dose often 28.7 µM), most hits filed as inhibitors; AID 504832; P. falciparum luciferase growth in erythrocytes, 48 h
#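 Cell-based growth assay: transgenic P. falciparum expressing firefly luciferase, cultured in red cells within RPMI 1640 containing 0.5% w/v Albumax, 24 mM bicarbonate and gentamycin. A drop in luciferase activity indicates inhibition.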
# HCV inh: blocks hepatitis C virus; Huh7.5.1 HCVcc-Cre infection, luciferase reporter, 44 h; Potency, µM (titrated, usually from 41.8 µM), usual class: inhibitors; hit rate 3.4% among 340,000
#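 Reporter virus HCVcc-Cre (~0.5 moi) infects cells exposed to compound; seeding density 1,000 cells/well with 4 h settling beforehand. Luminescence, 15 sec read, taken 44 h post-infection following a 15 min RT substrate incubation.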
# CHX counter: counter-screen hit for Shiga toxin inhibitors, cycloheximide. cell reporter, cycloheximide protein synthesis inhibition counterscreen. max response, %. hit rate 12% among 300,000. AID 2314; in the data active = max response mostly above about 13%, no sharp cut-off; inactive = mostly below about 14%; also: read at 38.3 µM for the half of the compounds with a filed dose
# Numbers stand for hits; i = inactive; ? = inconclusive; nt = no result given; + = active, no number; [ ] = dose if it differs, or a comment. This is a sample that favours compounds with a hit; in the whole collection about 21% have one here. Unless noted, calls follow the shape of the dose curve; as a rule, active = well fitted inhibition curve with a large enough effect; inconclusive = small, poorly fitted or top-dose-only effect, or another doubt; inactive = no such curve, though single readings can be large or run the other way.
SMILES,HCMV inh,Shiga toxin inh,Pf growth 96h,Pf growth 48h,HCV inh,CHX counter
NNCc1cccc(O)c1,?,102,?,?,i,35
COc1ccc(NS(=O)(=O)c2ccc3c(c2)N(C(C)=O)CC(C)S3)c(OC)c1 (configuration not stated),-85,i,?,i,11µM,i
CC1(C)OC2C(CO)OC(n3cnc4c(=S)nc[nH]c43)C2O1 (configuration not stated),i,i,i,i,i,i
O=C(COc1cccnc1[N+](=O)[O-])N1CCc2ccccc21,i,i,i,i,i,i
Oc1c(CN2CCc3ccccc3C2)cc(Cl)c2cccnc12,nt,i,i,nt,?,i
O=[N+]([O-])c1cccc(-c2ccc(/C=N/NC(=S)Nc3ccccc3)o2)c1,i,i,i,?,i,14
CC(=O)CCC(=O)O,nt,nt,i,i,nt,nt
COc1cccc(-c2ccc(SCC(=O)NC3CCCCC3)nn2)c1,i,i,i,i,i,20.4
C/C(=N\NC(=O)c1cccc(Cl)c1)C1C(=O)c2ccccc2C1=O,i,73.4,?,i,?,52.4
Cc1ccc(C)c(S(=O)(=O)C(C#N)c2nc3ccccc3nc2N2CC(C)OC(C)C2)c1 (configuration not stated),i,i,i,13µM,i,i
CCOc1ccc(C(=O)OCC(=O)NC(C)C)cc1,?,i,i,i,i,i
CNC(=S)N=Nc1c(O)[nH]c2ccccc12,i,17,i,i,i,i
COc1ccc(N2COC3c4cccc5cccc(c45)C32)cc1 (configuration not stated),?,45,i,?,?,24
COc1cccc(-c2nc(=S)c3c(n2Cc2ccco2)CCCC3)c1,i,i,i,?,?,i
CCC1(c2ccc(F)cc2)NC(=O)N(CC(=O)Nc2ccc(-c3nc4ccc(C)cc4s3)cc2)C1=O (configuration not stated),i,107,i,i,?,39
COC(=O)CSC1=C(C#N)C(c2ccccc2)CC(=O)N1 (configuration not stated),i,i,9.28µM,i,i,i
CCOc1ccc(NC(=O)CN(C)C(=O)CCCn2c(=O)oc3ccccc32)cc1OCC,i,nt,?,i,?,nt
Cc1ncc(CO)c(/C=N/Nc2ccc(C(F)(F)F)cn2)c1O,-96.1,i,2.33µM,?,?,i
COc1ccc2c(c1)c(=O)c(S(=O)(=O)c1ccc(F)cc1)cn2Cc1ccccc1Cl,i,nt,nt,nt,nt,nt
O=C(c1ccc(F)cc1)N1CCC(c2ccccc2)C1 (configuration not stated),i,68,i,?,i,41
NC(=O)CC(NC(=O)c1cccc(Br)c1)c1ccc(NC2CCCCCCCCCCC2)c([N+](=O)[O-])c1 (configuration not stated),i,i,?,i,i,i
COc1ccc(CN2CCN(C(=O)Cn3c(=O)oc4cc(Cl)ccc43)CC2)c(OC)c1OC,?,i,?,i,3.55µM,i
O=C(Nc1ccc(Nc2ccccc2)cc1)c1ccccc1F,i,73.8,i,i,?,33.2
COC(=O)CSc1nc(N)c(C#N)c(-c2ccco2)c1C#N,i,i,i,i,i,i
CC[C@@H](C)[C@H](NC(=O)OC(C)(C)C)c1nnc(S(=O)(=O)Cc2cc(C)ccc2C)o1,i,i,i,i,i,18
SMILES,HCMV inh,Shiga toxin inh,Pf growth 96h,Pf growth 48h,HCV inh,CHX counter
CCC(C)NCC(=O)Nc1cc(S(=O)(=O)N(CC)c2ccccc2)ccc1Cl (configuration not stated),?,i,?,?,?,i
CC(C)c1ccc2[nH]c3c(c2c1)CCCC3=O,i,i,i,i,?,i
Cc1cc(SCC(=O)c2ccccc2)nc(=O)[nH]1,i,85,i,i,i,63
COc1ccc(OCC#CCN2CCNCC2)cc1,i,i,1.9µM,i,i,i
Cc1cc(=O)oc2cc(OCC(=O)N3CC[C@@]4(O)CCCC[C@H]4C3)ccc12,i,i,i,i,i,i
CSc1ccc(C2N=C(c3ccccc3)NO2)cc1 (configuration not stated),nt,114,i,i,i,41
NC(=O)n1c(O)c(C(=O)c2cccs2)c2cc(Cl)ccc21,nt,i,i,i,nt,i
COc1ccccc1N=Nc1c(O)[nH]c2ccc(Br)cc12,i,i,?,i,i,i
CC(C)NC(=O)COc1ccc(S(=O)(=O)N2CCOCC2)cc1,i,i,nt,i,i,i
COc1cccc(Nc2nc(C(N)Cc3ccc(C(F)(F)F)cc3)cs2)n1 (configuration not stated),-90.4,nt,nt,nt,nt,nt
CC(C)(C)c1ccc(OCc2ccc(C(=O)N/N=C/c3ccc([N+](=O)[O-])cc3)o2)cc1,i,58.1,i,?,i,i
O=C(O)COc1ccc(C(=O)c2cccs2)c(Cl)c1Cl,nt,i,3.79µM,i,nt,i
O=C(c1ccco1)N1CCC(c2ccccc2)C1 (configuration not stated),i,79,i,i,i,24
Cc1nc(C)c(-c2ccc(SCC(=O)Nc3cccc(Cl)c3)nn2)s1,i,i,13.1µM,i,10µM,i
CC(C)CNS(=O)(=O)c1ccc(S(=O)(=O)N2CCN(C3CCCC3)CC2)cc1,-100.8,i,i,?,i,i
COc1ccc(CN2CCN(C(=O)Cn3nc(C)n4cccc4c3=O)CC2)c(OC)c1OC,i,i,i,i,i,i
CCOC(=O)C1(N(CC)CC)Sc2cc(C)ccc2NC1=O (configuration not stated),i,i,5.9µM,?,?,i
COc1ccc(CN2CCNCC2)cc1,i,i,i,i,i,i
CC(C)CN1CCC(=O)N([C@H](CSc2ccc(Br)cc2)c2ccccc2)CC1,?,i,i,i,?,i
COCC(=O)Nc1nc2ccc(C)cc2s1,i,65,nt,i,i,52
COP(=O)(OC)c1nc(-c2ccc([N+](=O)[O-])cc2)oc1N1CCCCC1,i,i,i,i,i,i
Nc1nc(Cl)nc2c1ncn2[C@@H]1O[C@H](CO)[C@@H](O)[C@H]1O,i,i,6.6µM,?,i[8.37 µM],i
OC(CNCC1COc2ccccc2O1)COc1ccccc1F (configuration not stated),i,i,i,i,i,i
Oc1ccc(NC(=S)N=Nc2c(O)[nH]c3ccc(Br)cc23)cc1,-91,i,i,?,i,i
O=C(COC(=O)c1ccc2c(c1)OCO2)Nc1ccccc1Cl,i,nt,?,i,i,nt
CCCOCc1cc(CN2CCN(c3cccc(Cl)c3)CC2)c(O)c2ncccc12,-96.7,nt,nt,nt,nt,nt
